# Experimental data taken from PMC5540273 (PLoS ONE, 2017).
# Like-named read-outs stand apart in the source and are kept apart here.
# Columns and labels:
# Conditions in all cases: n = 1
# [1] = system: LYN
# [2] = system: T1, LZK
# T1 construct: gene MAP3K13
# [3] = system: MAK
# [4] = system: MAP3K15
# [5] = system: MAP3K1
# [6] = system: MAP3K2
# [7] = system: MAP3K3
# [8] = system: MAP3K4
# [9] = system: MAP4K2
# [10] = system: MAP4K3
# [11] = system: MAP4K4
# [12] = system: MAP4K5
# [13] = system: MAPKAPK2
# [14] = system: MAPKAPK5
# [15] = system: MARK1
# [16] = system: MARK2
# [17] = system: MARK3
# [18] = system: MARK4
# [19] = system: MAST1
# [20] = system: T2, MEK1
# T2 construct: gene MAP2K1
# [21] = concentration: 1 μM, replicates: in singlicate
# 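Also: KINOMEscan kinase panel screen.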
smiles,measurement,setting,value
CCCc1ccc(S(=O)(=O)NC2CCN(c3ccnc(Nc4ccc(F)cc4)n3)C2)cc1 (stereo not drawn) [GSK1379715],%Inh,[1]; [21],0%
same,%Inh,[2]; [21],0%
same,%Inh,[3]; [21],60%
same,%Inh,[4]; [21],0%
same,%Inh,[5]; [21],15%
same,%Inh,[6]; [21],2%
same,%Inh,[7]; [21],0%
same,%Inh,[8]; [21],44%
same,%Inh,[9]; [21],0%
same,%Inh,[10]; [21],1%
same,%Inh,[11]; [21],0%
same,%Inh,[12]; [21],0%
same,%Inh,[13]; [21],15%
same,%Inh,[14]; [21],0%
same,%Inh,[15]; [21],0%
same,%Inh,[16]; [21],0%
same,%Inh,[17]; [21],0%
same,%Inh,[18]; [21],0%
same,%Inh,[19]; [21],48%
same,%Inh,[20]; [21],0%
COc1cccc(-c2cc(-c3c[nH]nc3-c3ccccn3)ccn2)c1 [GW680338],%Inh,[1]; [21],26%
same,%Inh,[2]; [21],28%
same,%Inh,[3]; [21],100%
same,%Inh,[4]; [21],0%
same,%Inh,[5]; [21],15%
same,%Inh,[6]; [21],0%
same,%Inh,[7]; [21],0%
same,%Inh,[8]; [21],15%
same,%Inh,[9]; [21],8%
same,%Inh,[10]; [21],0%
same,%Inh,[11]; [21],40%
same,%Inh,[12]; [21],1%
same,%Inh,[13]; [21],0%
same,%Inh,[14]; [21],1%
same,%Inh,[15]; [21],0%
same,%Inh,[16]; [21],12%
same,%Inh,[17]; [21],0%
same,%Inh,[18]; [21],0%
same,%Inh,[19]; [21],0%
same,%Inh,[20]; [21],16%
Cc1ccc(NC(=O)Nc2cccc(C(F)(F)F)c2)cc1 [GSK955403],%Inh,[1]; 1 µM,0%
same,%Inh,[2]; 1 µM,0%
same,%Inh,[3]; 1 µM,0%
same,%Inh,[4]; 1 µM,0%
same,%Inh,[5]; 1 µM,0%
same,%Inh,[6]; 1 µM,0%
same,%Inh,[7]; 1 µM,3%
same,%Inh,[8]; 1 µM,35%
same,%Inh,[9]; 1 µM,0%
same,%Inh,[10]; 1 µM,0%
same,%Inh,[11]; 1 µM,0%
same,%Inh,[12]; 1 µM,0%
same,%Inh,[13]; 1 µM,0%
same,%Inh,[14]; 1 µM,0%
same,%Inh,[15]; 1 µM,0%
same,%Inh,[16]; 1 µM,0%
same,%Inh,[17]; 1 µM,0%
same,%Inh,[18]; 1 µM,4%
same,%Inh,[19]; 1 µM,21%
same,%Inh,[20]; 1 µM,5%
Cc1c(Cn2ccn3c(=O)cc(N4CCOCC4)nc23)cccc1C(F)(F)F [GSK2289044],%Inh,[1]; [21],22%
same,%Inh,[2]; [21],0%
same,%Inh,[3]; [21],20%
same,%Inh,[4]; [21],0%
same,%Inh,[5]; [21],15%
same,%Inh,[6]; [21],7%
same,%Inh,[7]; [21],0%
same,%Inh,[8]; [21],20%
same,%Inh,[9]; [21],1%
same,%Inh,[10]; [21],0%
same,%Inh,[11]; [21],0%
same,%Inh,[12]; [21],0%
same,%Inh,[13]; [21],4%
same,%Inh,[14]; [21],0%
same,%Inh,[15]; [21],0%
same,%Inh,[16]; [21],5%
same,%Inh,[17]; [21],2%
same,%Inh,[18]; [21],0%
same,%Inh,[19]; [21],0%
same,%Inh,[20]; [21],0%
CCn1c(-c2cccnc2O)nc2cnccc21 [SB-736715],%Inh,[1]; [21],0%
same,%Inh,[2]; [21],11%
same,%Inh,[3]; [21],13%
same,%Inh,[4]; [21],0%
same,%Inh,[5]; [21],0%
same,%Inh,[6]; [21],0%
same,%Inh,[7]; [21],0%
same,%Inh,[8]; [21],0%
same,%Inh,[9]; [21],0%
same,%Inh,[10]; [21],0%
same,%Inh,[11]; [21],0%
same,%Inh,[12]; [21],0%
same,%Inh,[13]; [21],16%
same,%Inh,[14]; [21],0%
same,%Inh,[15]; [21],0%
same,%Inh,[16]; [21],15%
same,%Inh,[17]; [21],0%
same,%Inh,[18]; [21],0%
same,%Inh,[19]; [21],13%
same,%Inh,[20]; [21],0%
COc1cc(Nc2nccc(N3CCC(NC(=O)Nc4cc(C)ccc4C)C3)n2)cc(OC)c1OC (stereo not drawn) [GSK1379762],%Inh,[1]; [21],6%
same,%Inh,[2]; [21],0%
same,%Inh,[3]; [21],54%
same,%Inh,[4]; [21],17%
same,%Inh,[5]; [21],16%
same,%Inh,[6]; [21],0%
same,%Inh,[7]; [21],0%
same,%Inh,[8]; [21],12%
same,%Inh,[9]; [21],0%
same,%Inh,[10]; [21],0%
same,%Inh,[11]; [21],0%
same,%Inh,[12]; [21],0%
same,%Inh,[13]; [21],10%
same,%Inh,[14]; [21],0%
same,%Inh,[15]; [21],0%
same,%Inh,[16]; [21],0%
same,%Inh,[17]; [21],8%
same,%Inh,[18]; [21],9%
same,%Inh,[19]; [21],2%
same,%Inh,[20]; [21],0%
